# Screens from PubChem.
# The list is not random: actives were taken first. Their share in the collection is about 5.7%.
# ssDAF-12 act – activators of S. stercoralis DAF-12 nuclear receptor; HEK293 ssDAF-12/GRIP1 lit1-tk-luc reporter, luminescence; % of 3 µM dafachronic acid response; activation, % at 6.8 µM; actives 1% (n = 370,000);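 active = activation above the mean over all tested compounds plus 3 SD, cut at about 0.9% in these data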;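 also: 0% = DMSO-only wells and 100% = 3 µM delta7-dafachronic acid wells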
# DAX1 inh-1 – inhibitors of human orphan nuclear receptor DAX1 (NR0B1); P51843; HEK293 Gal4-DAX1 luciferase reporter, luminescence; actives 0.99% (n = 340,000); inhibition, % at 6.75 µM; AID 504766;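 active = inhibition above the mean over all tested compounds plus 3 SD, cut at about 4.2% in these data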;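 also: 0% = DAX1-transfected cells with DMSO and 100% = empty-vector control cells with DMSO; inhibition shows as a rise in luminescence from relieved DAX1 repression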
# Target sequence (P51843 207-470 limits assumed): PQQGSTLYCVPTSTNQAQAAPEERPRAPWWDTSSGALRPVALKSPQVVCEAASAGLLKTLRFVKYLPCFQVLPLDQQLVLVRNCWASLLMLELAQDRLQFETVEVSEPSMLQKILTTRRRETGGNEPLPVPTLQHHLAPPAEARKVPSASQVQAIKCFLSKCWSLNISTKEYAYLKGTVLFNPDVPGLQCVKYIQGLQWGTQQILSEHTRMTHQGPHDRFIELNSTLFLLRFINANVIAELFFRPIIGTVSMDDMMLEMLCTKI
# hgDAF-12 ag – hgDAF-12 agonism, primary luciferase screen. HEK293 GAL4-hgDAF12 UAS-luciferase reporter, agonist luminescence; normalized to butyrate control. activation, % at 6.8 µM. actives 1.8% (n = 370,000). AID 687014;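 active = activation above a cutoff set at the mean of all screened compounds plus 3 SD, cut at about 10% in these data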;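 also: 0% = DMSO wells and 100% = sodium butyrate wells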
# DAX1 inh-2 – blocks DAX1 repression of SF-1 activated StAR promoter. inhibition, % at 6.8 µM. HEK293T StAR-luciferase reporter, SF-1/DAX-1 repression relief. actives 1.1% (n = 370,000). AID 652010;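 active = inhibition above the mean over all tested compounds plus 3 SD, cut at about 3.6% in these data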;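 also: 0% = DAX-1 cells with DMSO and 100% = cells lacking DAX-1 with DMSO; higher inhibition means more luminescence from relief of DAX-1 repression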
# hcDAF-12 act – H. contortus DAF-12 activation, primary screen. HEK293 hcDAF-12 lit1-tk-luc reporter, luminescence; 0% DMSO, 100% Δ7-dafachronic acid. actives 1.4% (n = 370,000). activation, % at 6.8 µM;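 active = activation above the mean of all tested compounds plus 3 SD, cut at about 5.5% in these data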;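 also: 100% = response to 3 µM Δ7-dafachronic acid high control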
# AHR act – activators of human aryl hydrocarbon receptor; activation, % at 5 µM; P35869; AHR-responsive luciferase reporter cells, luminescence; actives 2.5% (n = 320,000); in the data active = activation above about 47%;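 also: 0% = vehicle wells and 100% = reference agonist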
# * = called active by the depositor; x = not tested or not shown.
SMILES,ssDAF-12 act,DAX1 inh-1,hgDAF-12 ag,DAX1 inh-2,hcDAF-12 act,AHR act
CCOc1cc2c(cc1OCC)-n1cccc1C(c1ccc(C(C)C)cc1)NC2 (centres undefined),-1.8,-0.3,-4.3,-1.0,-1.3,3.0
O=C(c1cc2cc(F)ccc2[nH]1)N1CCC2(CC1)OCCO2,1.8*,0.5,2.9,0.7,4.3,31.7
COc1cc(C2c3cc(O)c(OC)cc3CC3C(=O)OCC32)ccc1O (centres undefined),-1.4,4.8*,-1.6,1.1,-0.6,x
COc1ccc(N2C(=O)NC(=O)/C(=C/c3cccc(OC(=O)c4cccs4)c3)C2=O)cc1Cl,-0.9,x,1.2,0.3,5.8*,18.8
CN(C)C(=O)Oc1ccc(Br)cc1C(=O)Nc1ccc(F)c(Cl)c1,-1.1,-0.8,2.2,0.0,1.0,66.9*
CC(C)(C)C(=O)N1Cc2cc(N3CCCCC3)ccc2-n2nncc2C1,-1.6,x,3.9,0.1,-1.5,x
Cc1cc([P+](=O)O)c(C)n1-c1ccc(Br)cc1,1.5*,-0.4,1.3,-0.4,4.5,44.2
CC(C)(C)NC(=O)C1CN=C(c2ccccc2)c2cc(Cl)ccc2N1C(=O)C1CCC1 (centres undefined),-0.4,x,3.0,1.5,0.3,x
Cc1nn(Cc2ccccc2)c(C)c1C=C1C(=O)NC(=S)NC1=O,-0.9,0.5,-0.9,-0.1,6.1*,0.9
CCCCN1C(=O)NC(=O)C2(Cc3c(nc4ccccn4c3=O)N3CCc4ccccc4C32)C1=O (centres undefined),0.1,-0.9,0.2,0.3,6.0*,11.1
CCN1CCN(C(=O)COc2cc(=O)n(CC)c3ccccc23)CC1,-0.9,0.1,0.6,-0.3,-0.9,10.4
Cc1ccc(C(=O)C2CN(C)CC2C(=O)c2ccc(C)cc2)cc1 (centres undefined),-0.9,2.0,11.4*,1.1,0.4,4.1
Cc1c(C=C2C(=O)NC(=O)NC2=O)c(=O)n(-c2ccccc2)n1C,-1.8,0.9,2.5,-0.3,3.1,0.6
CN1c2ccc([N+](=O)[O-])cc2CC2(C(=O)NC(=O)N(c3ccc(Br)cc3)C2=O)C1c1ccccc1 (centres undefined),0.1,-0.1,2.5,-0.5,1.0,75.7*
CCc1c(C)nc(N)nc1N1N=C1SCC(=O)OC,-2.3,0.8,1.0,-0.1,0.3,0.6
Nc1ccc(-c2ccccc2)cc1,0.1,0.3,7.3,2.8,1.4,x
C=C1C(C)C2C(Cc3ccccc3)NC(=O)C23C(OC(C)=O)C=CC(C)(O)CC(C)CC=CC3C1O (centres undefined),-0.9,4.2*,-3.2,3.8*,0.6,x
O=C1NC(=O)C(=Cc2ccc(OCCOc3ccc([N+](=O)[O-])cc3)cc2)C(=O)N1,-1.5,0.5,3.7,-1.0,0.2,1.3
C[C@H](NC(=O)OCc1ccccc1)C(=O)NC(Cc1ccccc1)P(=O)(Oc1ccccc1)Oc1ccccc1 (some centres undefined),-1.4,x,1.9,-0.9,-2.4,x
O=C(NCCN1CCC2(CC1)C(=O)NCN2c1ccccc1)c1ccccc1F,-1.4,x,0.3,0.2,0.5,x
O=C(O)Cn1cc(/C=C2\C(=O)NC(=O)N(c3ccc(Cl)cc3)C2=O)c2ccccc21,1.2*,-0.3,-0.6,0.3,2.2,18.6
Nc1nonc1OCCCCOc1nonc1N,3.3*,1.3,-0.8,0.0,-1.6,-0.4
CC(=O)O[C@@H]1/C=C/[C@](C)(O)C[C@@H](C)C/C=C/[C@H]2[C@H](O)C(C)=C(C)[C@H]3[C@H](Cc4ccccc4)NC(=O)[C@@]123,x,x,x,x,x,-3.1
CSc1ncc(/C=C2/C(=O)NC(=O)N(c3ccc(C(C)C)cc3)C2=O)cn1,0.2,-0.1,0.5,0.0,6.4*,11.2
COc1cc2oc(=O)c(CC(=O)N3C[C@H]4C[C@@H](C3)c3cccc(=O)n3C4)c(C)c2cc1Cl,-0.8,4.8*,6.0,1.1,-1.1,x
SMILES,ssDAF-12 act,DAX1 inh-1,hgDAF-12 ag,DAX1 inh-2,hcDAF-12 act,AHR act
Cc1ccccc1OP(=O)(Oc1ccccc1C)N1CCOCC1,-0.7,x,-0.9,-1.7,-0.7,x
Nc1ccc2ccccc2c1,0.9*,0.9,0.2,1.1,5.2,x
CN1CCN(c2c(N)c(=O)oc3ccccc23)CC1,-1.5,-0.3,-0.5,1.9,0.9,-2.8
Cc1ccc(Cn2nc(C(=O)Nc3ccc(Br)cc3)cc2C)cc1,-1.4,-3.5,-3.9,-1.3,-1.6,-6.2
CC(C)(C)c1ccc(O)c(N=Cc2c(O)ccc3ccccc23)c1,-0.5,-2.6,-2.1,-0.4,1.4,64.4*
Oc1ccc2ccccc2c1CN1CC=C(c2ccccc2)CC1,-0.7,5.2*,0.5,1.0,0.5,4.2
COC(=O)CSC1=NN1c1cc(C)nc(N)n1,-1.7,4.7*,1.4,-0.1,-0.3,0.5
CCCCC1(CC)COP(=O)(OCC(Cl)(Cl)Cl)OC1 (centres undefined),-1.1,2.7,2.5,0.0,-1.4,x
CCOP(=O)(OCC)C(NC(=O)c1cccc(C)c1)C(Cl)(Cl)Cl (centres undefined),-0.8,-2.9,1.2,0.7,-1.2,-1.5
CCc1ccc(-c2nn(Cc3ccccc3)cc2C=O)cc1,-0.7,1.4,13.2*,3.5,1.5,9.9
COCCO[C@H]1CC[C@@]2(C)C(=CCC3C2CC[C@@]2(C)C3CC[C@]2(C)O)C1 (some centres undefined),-0.4,-0.9,10.6*,-0.5,-0.3,-1.1
COC(=O)C(O)(c1ccc(N=Cc2ccccc2O)c(C)c1)C(F)(F)F (centres undefined),-0.6,1.0,0.1,0.6,-0.7,0.5
C=CCN(CC#CCO)Cc1ccc(OC)cc1OC,-1.6,x,-1.5,0.1,-2.1,x
CC(C)c1ccc(N2C(=O)NC(=O)/C(=C/c3cnc(-c4ccccc4)nc3)C2=O)cc1,-1.0,1.3,-2.5,-0.1,-0.8,-6.2
O=C1NC(=O)C(=Cc2cccc(OCCOc3ccccc3)c2)C(=O)N1,-0.3,-0.2,11.4*,1.1,5.5,2.7
COC(=O)C1=C(c2ccc(OC)c(OC)c2)C[C@@H]2CC[C@H]1N2C(=O)NC1Cc2ccccc2C1,-1.4,-0.2,-0.6,0.1,0.9,0.5
CC1CC2CC(=O)CCC2(C)C2CCC3(C)C(O)CCC3C12 (centres undefined),-1.0,-0.1,-1.1,-0.5,1.4,x
Cc1ccc(S(=O)(=O)Cc2ccc(C(=O)N3CCC4(CC3)OCCO4)o2)cc1,-0.5,1.3,0.3,0.1,5.8*,1.1
O=C(O)Cn1cc(C=C2C(=O)NC(=O)NC2=O)c2ccccc21,0.0,0.0,-0.7,-0.3,4.5,12.8
Cc1cc(=O)oc2cc(OCC(=O)N3CCC(C(=O)O)(c4ccccc4)CC3)ccc12,-1.4,3.7,-3.2,-0.5,0.0,0.9
